This passage reports binding signal results from publication PMC7862700, “An all-to-all approach to the identification of sequence-specific readers for epigenetic DNA modifications on cytosine”.

Holding throughout (experiment): DAPPL (digital affinity profiling via proximity ligation, sequencing); 10 mM Tris-HCl pH 7.5, 50 mM NaCl, 1 mM DTT, 4% glycerol, room temperature, 30 min; GST-TFs on glutathione beads, 16-mer random dsDNA library, 0.1% formaldehyde crosslink after washing; high values mean tight binding
Common to all, as to details: protein: recombinant; tags: N-terminal GST; dsDNA, one strand shown

One experiment concerns the target T1, FLI1 (Homo sapiens, UniProt Q01543 1-452).
T1 sequence: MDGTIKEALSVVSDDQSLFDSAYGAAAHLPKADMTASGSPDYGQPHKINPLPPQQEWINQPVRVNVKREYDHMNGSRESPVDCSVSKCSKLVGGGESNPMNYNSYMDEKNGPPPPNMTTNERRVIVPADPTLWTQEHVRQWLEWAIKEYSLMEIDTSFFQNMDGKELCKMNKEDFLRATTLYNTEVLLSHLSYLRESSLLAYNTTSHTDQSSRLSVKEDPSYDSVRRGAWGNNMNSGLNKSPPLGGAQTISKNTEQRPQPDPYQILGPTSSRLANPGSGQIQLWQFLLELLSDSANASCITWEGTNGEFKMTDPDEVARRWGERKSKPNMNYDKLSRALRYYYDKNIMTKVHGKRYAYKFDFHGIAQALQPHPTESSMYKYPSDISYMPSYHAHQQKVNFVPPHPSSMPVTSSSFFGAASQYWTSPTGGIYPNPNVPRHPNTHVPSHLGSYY
In short, it runs like this:
(§1)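 Binding signal is defined as a hexamer's read frequency for one factor over its frequency for the tag-only sample. To obtain reads, GST-fused human transcription factors were expressed in yeast, captured on glutathione beads, barcoded with DNA and pooled with that sample. Pools met 200 nmole of a 16-mer random double-stranded DNA library in Tris/NaCl/DTT/glycerol buffer for 30 min at room temperature before washing, 0.1% formaldehyde crosslinking, proximity ligation (BsaI/T4 ligase, 1 h, 37 °C), PCR and Illumina NextSeq500 sequencing.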

The target in another experiment is T2, ELK1 (Homo sapiens, UniProt P19419 1-428).
T2 sequence: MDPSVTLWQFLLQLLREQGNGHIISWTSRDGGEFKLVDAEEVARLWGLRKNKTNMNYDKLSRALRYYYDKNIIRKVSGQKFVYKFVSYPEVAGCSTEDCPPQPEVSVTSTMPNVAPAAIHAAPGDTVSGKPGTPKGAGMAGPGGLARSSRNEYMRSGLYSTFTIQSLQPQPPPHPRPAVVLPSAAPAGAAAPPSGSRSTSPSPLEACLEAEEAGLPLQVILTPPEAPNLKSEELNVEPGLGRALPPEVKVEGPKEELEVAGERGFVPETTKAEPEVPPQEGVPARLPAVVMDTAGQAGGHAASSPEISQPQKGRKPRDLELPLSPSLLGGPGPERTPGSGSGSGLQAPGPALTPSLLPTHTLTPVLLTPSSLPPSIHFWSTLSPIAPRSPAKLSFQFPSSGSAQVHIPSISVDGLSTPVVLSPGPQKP
In short, it runs like this:
as §1

The target of the next experiment is T3, GABPA (Homo sapiens, UniProt Q06546 1-454).
T3 sequence: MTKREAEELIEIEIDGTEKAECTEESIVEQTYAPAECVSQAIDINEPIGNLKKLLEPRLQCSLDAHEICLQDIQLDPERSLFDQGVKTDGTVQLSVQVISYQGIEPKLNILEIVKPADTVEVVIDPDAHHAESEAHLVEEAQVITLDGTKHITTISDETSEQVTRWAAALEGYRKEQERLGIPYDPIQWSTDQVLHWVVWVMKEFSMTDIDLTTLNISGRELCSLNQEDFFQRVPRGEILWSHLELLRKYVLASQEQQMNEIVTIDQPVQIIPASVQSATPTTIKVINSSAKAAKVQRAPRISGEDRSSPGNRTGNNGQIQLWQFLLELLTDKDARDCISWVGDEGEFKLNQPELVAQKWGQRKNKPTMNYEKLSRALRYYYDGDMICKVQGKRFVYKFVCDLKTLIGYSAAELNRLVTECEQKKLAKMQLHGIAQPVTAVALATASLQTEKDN
In short, it runs like this:
as §1

A further experiment has as its target T4, ERG (Homo sapiens, UniProt P11308 1-479).
T4 sequence: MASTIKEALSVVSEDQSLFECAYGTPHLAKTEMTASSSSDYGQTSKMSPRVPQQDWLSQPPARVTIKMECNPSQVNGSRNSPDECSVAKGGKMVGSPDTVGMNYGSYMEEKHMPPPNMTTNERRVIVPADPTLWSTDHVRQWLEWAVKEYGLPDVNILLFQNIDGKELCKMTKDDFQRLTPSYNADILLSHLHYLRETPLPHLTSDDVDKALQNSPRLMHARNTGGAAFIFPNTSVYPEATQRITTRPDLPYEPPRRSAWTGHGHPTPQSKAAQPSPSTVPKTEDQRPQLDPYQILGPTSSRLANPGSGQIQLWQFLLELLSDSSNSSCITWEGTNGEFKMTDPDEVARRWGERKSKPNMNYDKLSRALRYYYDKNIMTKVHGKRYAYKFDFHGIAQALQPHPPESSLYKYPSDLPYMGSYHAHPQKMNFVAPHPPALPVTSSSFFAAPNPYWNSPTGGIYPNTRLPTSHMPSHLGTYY
The method in brief:
as §1

Another experiment concerns the target ELF1 (Homo sapiens, UniProt P32519 1-619). In short, it runs like this: as §1
A further experiment deals with T5, EHF (Homo sapiens, UniProt Q9NZC4 1-300).
T5 sequence: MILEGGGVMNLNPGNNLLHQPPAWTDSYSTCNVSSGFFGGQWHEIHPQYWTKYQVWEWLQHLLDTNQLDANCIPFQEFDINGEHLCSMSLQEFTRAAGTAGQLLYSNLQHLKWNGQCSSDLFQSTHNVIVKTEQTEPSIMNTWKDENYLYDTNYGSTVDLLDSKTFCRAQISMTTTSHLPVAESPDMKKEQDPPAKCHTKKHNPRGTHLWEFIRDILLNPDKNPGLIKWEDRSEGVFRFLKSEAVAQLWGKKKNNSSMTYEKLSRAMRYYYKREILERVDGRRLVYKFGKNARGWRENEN
In short, it runs like this:
as §1

A further experiment deals with SPI1 (Homo sapiens, UniProt P17947 1-270). The method in brief: as §1
The next experiment concerns the target SPIB (Homo sapiens, UniProt Q01892 1-262). The method in brief:
as §1

The next experiment addresses T6, ELK3 (Homo sapiens, UniProt P41970 1-407).
T6 sequence: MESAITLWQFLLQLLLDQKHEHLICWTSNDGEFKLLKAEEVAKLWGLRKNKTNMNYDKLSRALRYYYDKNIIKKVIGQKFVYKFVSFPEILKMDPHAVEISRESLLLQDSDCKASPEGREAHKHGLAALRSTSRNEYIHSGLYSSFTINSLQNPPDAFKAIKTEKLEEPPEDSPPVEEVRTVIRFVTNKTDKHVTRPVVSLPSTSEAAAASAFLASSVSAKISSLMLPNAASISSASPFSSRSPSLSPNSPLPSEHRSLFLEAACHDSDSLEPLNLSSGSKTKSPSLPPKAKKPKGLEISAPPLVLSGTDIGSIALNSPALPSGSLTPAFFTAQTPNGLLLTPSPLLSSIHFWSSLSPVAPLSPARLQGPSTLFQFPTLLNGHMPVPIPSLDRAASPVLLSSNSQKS
In short, it runs like this:
as §1

A further experiment has as its target T7, FEV (Homo sapiens, UniProt Q99581 1-238).
T7 sequence: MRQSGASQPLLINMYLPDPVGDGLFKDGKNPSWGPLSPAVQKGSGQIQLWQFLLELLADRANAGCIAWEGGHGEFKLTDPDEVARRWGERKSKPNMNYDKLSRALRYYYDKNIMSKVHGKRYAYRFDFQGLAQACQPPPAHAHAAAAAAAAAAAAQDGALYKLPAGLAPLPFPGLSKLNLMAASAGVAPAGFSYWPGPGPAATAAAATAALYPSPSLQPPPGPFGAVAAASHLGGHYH
In short, it runs like this: as §1

The next experiment addresses ETV5 (Homo sapiens, UniProt P41161 1-510). The method in brief:
as §1

For a further experiment, the target named is T8, SPIC (Homo sapiens, UniProt Q8N5J4 1-248).
T8 sequence: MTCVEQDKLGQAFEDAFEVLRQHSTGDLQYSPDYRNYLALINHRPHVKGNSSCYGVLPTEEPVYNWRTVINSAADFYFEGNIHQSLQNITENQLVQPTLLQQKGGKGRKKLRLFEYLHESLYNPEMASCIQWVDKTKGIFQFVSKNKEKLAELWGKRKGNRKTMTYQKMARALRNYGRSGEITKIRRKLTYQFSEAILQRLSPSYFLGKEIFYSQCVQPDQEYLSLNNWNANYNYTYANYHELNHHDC
In short, it runs like this:
as §1

For another experiment, the target named is ELF4 (Homo sapiens, UniProt Q99607 1-663). The method in brief: as §1
The target in another experiment is T9, ELK4 (Homo sapiens, UniProt P28324-2 1-405).
T9 sequence: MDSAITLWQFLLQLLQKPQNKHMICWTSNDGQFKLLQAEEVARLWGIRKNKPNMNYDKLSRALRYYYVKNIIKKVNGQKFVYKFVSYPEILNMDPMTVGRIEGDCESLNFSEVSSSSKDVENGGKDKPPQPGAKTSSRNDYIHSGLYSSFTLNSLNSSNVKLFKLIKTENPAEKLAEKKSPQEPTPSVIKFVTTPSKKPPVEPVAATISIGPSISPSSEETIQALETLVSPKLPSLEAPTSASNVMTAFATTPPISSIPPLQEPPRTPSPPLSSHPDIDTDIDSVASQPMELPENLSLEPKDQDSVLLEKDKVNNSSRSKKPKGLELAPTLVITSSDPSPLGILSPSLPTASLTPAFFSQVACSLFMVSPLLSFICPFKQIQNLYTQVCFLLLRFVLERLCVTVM
In short, it runs like this:
as §1

The next experiment deals with T10, ETV2 (Homo sapiens, UniProt O00321 1-342).
T10 sequence: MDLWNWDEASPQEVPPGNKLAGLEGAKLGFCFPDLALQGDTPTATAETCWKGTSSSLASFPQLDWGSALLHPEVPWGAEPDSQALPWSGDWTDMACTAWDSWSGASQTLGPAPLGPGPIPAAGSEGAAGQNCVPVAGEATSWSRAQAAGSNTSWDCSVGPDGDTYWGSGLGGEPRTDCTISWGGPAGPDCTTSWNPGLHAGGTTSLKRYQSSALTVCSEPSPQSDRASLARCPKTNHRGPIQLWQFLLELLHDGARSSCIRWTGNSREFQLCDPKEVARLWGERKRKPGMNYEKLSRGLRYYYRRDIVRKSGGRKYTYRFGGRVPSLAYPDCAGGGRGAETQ
In short, it runs like this:
as §1

For the next experiment, the target named is T11, ELF3 (Homo sapiens, UniProt P78545 1-371).
T11 sequence: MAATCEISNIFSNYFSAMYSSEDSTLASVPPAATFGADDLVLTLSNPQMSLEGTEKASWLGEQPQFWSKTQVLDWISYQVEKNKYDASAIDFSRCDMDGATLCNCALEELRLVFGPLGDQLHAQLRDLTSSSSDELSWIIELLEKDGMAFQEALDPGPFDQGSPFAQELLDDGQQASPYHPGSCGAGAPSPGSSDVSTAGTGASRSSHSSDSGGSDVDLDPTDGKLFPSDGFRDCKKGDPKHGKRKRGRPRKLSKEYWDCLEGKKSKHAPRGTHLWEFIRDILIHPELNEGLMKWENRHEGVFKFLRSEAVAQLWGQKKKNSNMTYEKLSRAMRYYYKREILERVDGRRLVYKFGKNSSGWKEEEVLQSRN
In short, it runs like this:
as §1

For the next experiment, the target named is ETV1 (Homo sapiens, UniProt P50549 1-477). In short, it runs like this: as §1
ETV1, sequence (P50549 whole entry): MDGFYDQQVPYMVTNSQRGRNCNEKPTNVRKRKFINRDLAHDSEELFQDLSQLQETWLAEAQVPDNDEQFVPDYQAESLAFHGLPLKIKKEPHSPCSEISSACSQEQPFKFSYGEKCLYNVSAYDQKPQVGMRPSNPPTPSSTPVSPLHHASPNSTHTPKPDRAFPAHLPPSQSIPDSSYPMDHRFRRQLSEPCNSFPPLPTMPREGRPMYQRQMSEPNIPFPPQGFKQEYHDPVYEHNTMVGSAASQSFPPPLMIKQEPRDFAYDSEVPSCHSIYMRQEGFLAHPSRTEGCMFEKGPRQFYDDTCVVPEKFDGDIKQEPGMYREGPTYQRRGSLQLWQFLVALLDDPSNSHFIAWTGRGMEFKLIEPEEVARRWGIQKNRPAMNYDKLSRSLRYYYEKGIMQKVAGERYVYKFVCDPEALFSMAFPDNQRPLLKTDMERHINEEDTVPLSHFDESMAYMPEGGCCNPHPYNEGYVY

ELF4, sequence (Q99607 whole entry): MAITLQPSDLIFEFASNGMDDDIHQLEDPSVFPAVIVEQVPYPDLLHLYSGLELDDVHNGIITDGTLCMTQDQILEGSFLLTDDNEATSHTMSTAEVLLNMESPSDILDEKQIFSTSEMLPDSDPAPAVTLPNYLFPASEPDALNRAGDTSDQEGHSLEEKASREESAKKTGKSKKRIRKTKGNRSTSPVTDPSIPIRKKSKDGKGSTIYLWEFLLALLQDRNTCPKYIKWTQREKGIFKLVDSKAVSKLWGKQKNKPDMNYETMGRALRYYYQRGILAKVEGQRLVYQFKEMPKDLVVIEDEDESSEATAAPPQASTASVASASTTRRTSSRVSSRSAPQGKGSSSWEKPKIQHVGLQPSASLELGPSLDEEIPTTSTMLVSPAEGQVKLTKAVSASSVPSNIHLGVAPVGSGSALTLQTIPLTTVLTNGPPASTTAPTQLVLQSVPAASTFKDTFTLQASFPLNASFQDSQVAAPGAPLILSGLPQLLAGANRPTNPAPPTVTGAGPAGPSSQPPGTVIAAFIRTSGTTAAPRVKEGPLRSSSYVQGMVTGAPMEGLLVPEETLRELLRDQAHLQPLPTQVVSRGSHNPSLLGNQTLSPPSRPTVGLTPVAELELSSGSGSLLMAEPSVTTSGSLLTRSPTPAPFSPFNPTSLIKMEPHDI
ELF1, sequence (P32519 whole entry): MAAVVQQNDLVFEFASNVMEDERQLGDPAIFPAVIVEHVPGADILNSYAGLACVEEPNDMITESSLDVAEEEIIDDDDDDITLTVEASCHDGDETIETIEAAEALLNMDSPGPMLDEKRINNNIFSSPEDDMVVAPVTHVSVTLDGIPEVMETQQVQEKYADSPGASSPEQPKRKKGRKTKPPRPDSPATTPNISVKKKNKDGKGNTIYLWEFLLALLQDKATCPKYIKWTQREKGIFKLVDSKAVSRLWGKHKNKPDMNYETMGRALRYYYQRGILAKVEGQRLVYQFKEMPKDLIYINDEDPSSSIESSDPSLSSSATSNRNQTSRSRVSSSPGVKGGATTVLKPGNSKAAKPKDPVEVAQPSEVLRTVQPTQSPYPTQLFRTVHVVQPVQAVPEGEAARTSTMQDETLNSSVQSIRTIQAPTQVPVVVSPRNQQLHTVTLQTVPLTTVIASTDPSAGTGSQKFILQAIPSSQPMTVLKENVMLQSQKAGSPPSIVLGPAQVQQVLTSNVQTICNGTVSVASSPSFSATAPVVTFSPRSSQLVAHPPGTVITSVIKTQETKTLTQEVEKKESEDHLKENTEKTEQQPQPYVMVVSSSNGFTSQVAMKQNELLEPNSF
SPIB, sequence (Q01892 whole entry): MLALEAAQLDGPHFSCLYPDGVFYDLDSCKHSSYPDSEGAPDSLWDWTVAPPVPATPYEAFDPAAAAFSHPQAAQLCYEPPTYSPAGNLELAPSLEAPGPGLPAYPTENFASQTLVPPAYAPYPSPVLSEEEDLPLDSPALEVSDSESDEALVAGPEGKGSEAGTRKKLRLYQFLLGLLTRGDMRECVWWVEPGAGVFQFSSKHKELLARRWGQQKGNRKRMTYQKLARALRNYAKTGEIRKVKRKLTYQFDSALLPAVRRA
ETV5, sequence (P41161 whole entry): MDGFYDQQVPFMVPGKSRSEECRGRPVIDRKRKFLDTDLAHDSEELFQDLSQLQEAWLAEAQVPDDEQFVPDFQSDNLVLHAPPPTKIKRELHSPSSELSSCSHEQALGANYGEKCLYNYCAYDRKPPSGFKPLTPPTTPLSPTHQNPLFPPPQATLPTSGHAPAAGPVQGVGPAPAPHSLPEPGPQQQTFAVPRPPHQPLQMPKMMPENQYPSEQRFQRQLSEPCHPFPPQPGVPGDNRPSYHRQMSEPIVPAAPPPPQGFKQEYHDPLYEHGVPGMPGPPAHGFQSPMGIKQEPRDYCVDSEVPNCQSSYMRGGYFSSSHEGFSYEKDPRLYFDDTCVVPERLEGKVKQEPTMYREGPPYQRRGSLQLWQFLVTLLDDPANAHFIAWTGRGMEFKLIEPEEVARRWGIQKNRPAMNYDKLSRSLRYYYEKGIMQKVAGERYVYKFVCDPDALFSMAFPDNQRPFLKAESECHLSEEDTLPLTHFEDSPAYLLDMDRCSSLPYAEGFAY

In the case of ACAGGA, the binding signal was 1.15 fold enrichment (6-mer frequency, TF over GST control) in the experiment with FLI1; 1.08 fold enrichment (6-mer frequency, TF over GST control) with ELK1; 1.13 fold enrichment (6-mer frequency, TF over GST control) with GABPA; 1.22 fold enrichment (6-mer frequency, TF over GST control) with ERG; 1.04 fold enrichment (6-mer frequency, TF over GST control) with ELF1; 1.12 fold enrichment (6-mer frequency, TF over GST control) with EHF. In addition, the binding signal in the experiment with SPI1 was 1.34 fold enrichment (6-mer frequency, TF over GST control); with SPIB, 1.22 fold enrichment (6-mer frequency, TF over GST control); with ELK3, 1.04 fold enrichment (6-mer frequency, TF over GST control); in the experiment with FEV, 1.18 fold enrichment (6-mer frequency, TF over GST control); with ETV5 it was 1.19 fold enrichment (6-mer frequency, TF over GST control); in the experiment with SPIC it was 1.07 fold enrichment (6-mer frequency, TF over GST control). The binding signal with ELF4 is 1.04 fold enrichment (6-mer frequency, TF over GST control); with ELK4, 1.04 fold enrichment (6-mer frequency, TF over GST control); with ETV2 it was 1.06 fold enrichment (6-mer frequency, TF over GST control); with ELF3, 1.15 fold enrichment (6-mer frequency, TF over GST control); in the experiment with ETV1, 1.16 fold enrichment (6-mer frequency, TF over GST control).
On to CGTCCG, for which the binding signal is 1.31 fold enrichment (6-mer frequency, TF over GST control) with FLI1; 1.27 fold enrichment (6-mer frequency, TF over GST control) in the experiment with ELK1; 1.24 fold enrichment (6-mer frequency, TF over GST control) with GABPA; 1.27 fold enrichment (6-mer frequency, TF over GST control) in the experiment with ERG; 1.28 fold enrichment (6-mer frequency, TF over GST control) with ELF1; 1.36 fold enrichment (6-mer frequency, TF over GST control) with EHF. In addition, the binding signal was 1.08 fold enrichment (6-mer frequency, TF over GST control) with SPI1; 1.41 fold enrichment (6-mer frequency, TF over GST control) in the experiment with SPIB; 1.36 fold enrichment (6-mer frequency, TF over GST control) in the experiment with ELK3; 1.48 fold enrichment (6-mer frequency, TF over GST control) with FEV; 1.23 fold enrichment (6-mer frequency, TF over GST control) in the experiment with ETV5; 1.37 fold enrichment (6-mer frequency, TF over GST control) in the experiment with SPIC. For the same sequence, the binding signal is 1.26 fold enrichment (6-mer frequency, TF over GST control) in the experiment with ELF4; 1.17 fold enrichment (6-mer frequency, TF over GST control) with ELK4; 1.16 fold enrichment (6-mer frequency, TF over GST control) with ETV2; 1.26 fold enrichment (6-mer frequency, TF over GST control) in the experiment with ELF3; 1.38 fold enrichment (6-mer frequency, TF over GST control) with ETV1.
